# In PubChem BioAssay AID686934 (National Center for Advancing Translational Sciences (NCATS), 2013):
# Results filed as inconclusive are left out. Calls of active or inactive are those of the source. Calls come from the whole dose curve; as a rule, active = well fitted curve in the direction sought with a large enough effect; inconclusive = small, poorly fitted or top-dose-only effect, or another doubt; inactive = no such curve, though single readings can be large or run the other way.
# Test: qHTS screen for small molecules that inhibit ELG1-dependent DNA repair: SAR in Cell-Based Luciferin Counter Assay
# Settings: cell-based luciferase counter-screen, luminescence; series mostly up to 45.7 µM
# Excerpt: Cancer cells divide rapidly compared to normal cells in the body. During cell division, cancer cells need to duplicate their genome by DNA replication. The failure of genome duplication leads to cancer cells' death. Therefore, inhibitors of DNA replication could specifically kill cancer cells. Based on this concept, many chemotherapeutic agents were developed and have been used to treat cancer patients. However, there are a limited number of agents available in the clinical setting, and some of those that do exist have low efficacy and severe side effects. Therefore, if we can find the compounds that effectively block DNA replication either by directly damaging DNA or by inhibiting other cellular mechanisms, the options for cancer treatment will be broadened. With this in mind, we developed a quantitative high-throughput ELG1-luciferase reporter gene assay. Small molecules that specifically block ELG1 function in response to DNA damage can be identified by monitoring the suppression of luciferase activity. Since ELG1 defines a pathway for repairing DNA damage, agents blocking ELG1 function can be used to sensitize cancer cells to chemotherapeutic agents whose mechanism of action involves the induction of DNA damage. This assays is a counterscreen, that is more specifically, a cell-based luciferase assay following treatment with putative ELG1 antagonists to eliminate luciferase enhancers/inhibitors NIH Molecular Libraries Probe Production Network [MLPCN] NIH Chemical Genomics Center [NCGC] MLPCN Grant: R03 MH092164 Assay Provider: Kyungjae Myung, NHGRI, NIH
# 3 uL of substrate reagent will be pipetted into each well in 1536-well white, solid-bottom plates using a FRD dispenser, followed by addition of 23 nL of DMSO or compounds by pintool. After compound addition, 1 µL of luciferase will be added into the wells. The plates will be read in a ViewLux CCD-based plate reader.
row,SMILES,outcome
1,COc1ccccc1/C=C/c1nc2ccccc2o1,inactive
2,O=C(NC1CCCC1)c1cc(-c2cccs2)on1,inactive
3,CCCC(=O)Oc1ccc2[nH]c(C(=O)c3cc4ccccc4[nH]3)cc2c1,inactive
4,COc1cccc2c1C(=O)/C(=C\c1ccc(N(C)C)cc1)C2,inactive
5,COc1cc(C)c2c(=O)cc(-c3ccccc3)oc2c1,inactive
6,COc1ccc(-c2coc3cc(O)cc(O)c3c2=O)cc1,inactive
7,O=C(COc1ccccc1Cl)Nc1ccc(-c2nc3ccccc3s2)cc1,inactive
8,Cc1noc(C)c1-c1ccc2ncnc(NCc3ccc(F)c(F)c3)c2c1,inactive
9,Oc1cc2cc(-c3csc(-c4ccc(F)cc4)n3)cc3c2n1CCC3,inactive
10,COc1cc2c(cc1OC)C1C(=O)c3c(cc4c(c3O)C=CC(C)(C)O4)OC1CO2 (stereo not given),inactive
11,COC(=O)Nc1nc2ccc(C(=O)c3cccs3)cc2[nH]1,inactive
12,CNC(=O)c1cc(-c2cccs2)on1,inactive
13,CC(=O)Nc1ccc(/C=C/c2sc3ccccc3[n+]2CCCCI)cc1,inactive
14,Cc1csc(CNc2ncnc3ccc(-c4ccoc4)cc23)c1,inactive
15,Cc1ccnc(NC(=S)N2CCN(c3ccc(N)cc3)CC2)c1,inactive
16,CC(C)CN(C)c1ccc(/C=C2\C=Cc3ccccc32)cc1,inactive
17,O=c1[nH]c(-c2ccc(-c3cccc(Cl)c3)o2)nc2ccccc12,inactive
18,NC(=O)C1CCN(c2cc(-c3ccc4c(c3)OCCCO4)ncn2)CC1,inactive
19,Oc1ccc(CCc2ccccc2F)c2cccnc12,inactive
20,COc1cccc([C@@H]2Oc3ccc(OC)cc3C(=O)[C@H]2OC(=O)NS(=O)(=O)c2ccc(C)cc2)c1,inactive

row,SMILES,outcome
1,CN(C)c1ccc(N=Nc2ccc(/C=C/c3ccnc4ccccc34)cc2)cc1,inactive
2,Nc1ccc2cccnc2c1,inactive
3,CN(Cc1ccco1)c1ncnc2ccc(-c3cccc(Cl)c3)cc12,inactive
4,CN(C)c1cccc(-c2nnc(N3CCC(C(N)=O)CC3)s2)c1,inactive
5,O=S(=O)(c1c(F)cccc1F)N1CCN(S(=O)(=O)c2c(F)cccc2F)CC1,inactive
6,COc1ccc(OC)c(-c2nnc3n2N=C(c2ccc(OC)c(OC)c2)CS3)c1,inactive
7,Cc1ccc2nc3sc(C(=O)NCc4ccco4)cc3cc2c1,inactive
8,O=c1[nH]c(=O)n([C@@H]2O[C@H](CO)[C@@H](O)[C@H]2O)cc1F,inactive
9,CN(C)N=Nc1ccc(/C=C2\C=Cc3ccccc32)cc1,inactive
10,COc1ccc(C2=Nn3c(nnc3-c3ccccc3OC)SC2)cc1OC,inactive
11,CC(=O)Oc1ccc(-c2nc(-c3ccccc3)no2)cc1,inactive
12,COc1ccc(C2CC(c3c(O)cc(C)oc3=O)=NCCS2)c(OC)c1 (stereo not given),inactive
13,O=C(Nc1ccccn1)c1sc2ccc([N+](=O)[O-])cc2c1Cl,inactive
14,Oc1ccc(/C=C/c2c(F)cccc2F)c2cccnc12,inactive
15,COc1ccc(-c2cnc(-c3cccnc3)o2)cc1,inactive
16,Cc1cc2ncc(-c3ccccc3)nc2cc1C,inactive
17,CN(C)c1ccc(/C=C2\C=Cc3ccccc32)c(F)c1,inactive
18,COc1cccc2oc(-c3ccccc3)cc(=O)c12,inactive
19,O=C(c1cc2ccccc2[nH]1)c1cc2cc(O)ccc2[nH]1,inactive
20,c1cncc(CNc2ncnc3ccc(-c4ccoc4)cc23)c1,inactive
